SENP7 inh = inhibitors of human SENP7 protease; Q9BQF6; recombinant SENP7, Z-RLRGG-aminoluciferin luminescence, 40 min; inhibition, % at 5 µM; hit rate 1.5% among 330,000; AID 434973;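 active means inhibition above about 50% at the single test dose, limit read from the data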;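 further: plate controls were DMSO with enzyme for no effect and no enzyme buffer wells for full effect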
SENP8 block-1 = SENP8 (human) protease inhibition. Q96LD8. recombinant SENP8, Nedd8 substrate fluorescence. inhibition, % at 20 µM. hit rate 0.64% among 360,000. AID 602440; in the data active means inhibition mostly above about 40%, no sharp cut-off; inactive means mostly below about 27%
SENP8 block-2 = inhibitors of human SENP8 protease. AID 2540. inhibition, % at 10 µM. hit rate 1.2% among 330,000. purified SENP8, Z-RLRGG-aminoluciferin cleavage, luminescence. Q96LD8; in the data active means inhibition above about 50%
SENP6 inh = SENP6 protease inhibition | Q9GZR1 | Recombinant SENP6 catalytic domain, aminoluciferin luminescence | inhibition, % at 10 µM | hit rate 1.8% among 330,000;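 active means inhibition above about 50% at the single tested dose, limit read from the data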;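 further: plate controls were DMSO wells with enzyme for no effect and DMSO wells lacking enzyme for full effect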
Target sequence (Q9GZR1 628-1112 limits assumed): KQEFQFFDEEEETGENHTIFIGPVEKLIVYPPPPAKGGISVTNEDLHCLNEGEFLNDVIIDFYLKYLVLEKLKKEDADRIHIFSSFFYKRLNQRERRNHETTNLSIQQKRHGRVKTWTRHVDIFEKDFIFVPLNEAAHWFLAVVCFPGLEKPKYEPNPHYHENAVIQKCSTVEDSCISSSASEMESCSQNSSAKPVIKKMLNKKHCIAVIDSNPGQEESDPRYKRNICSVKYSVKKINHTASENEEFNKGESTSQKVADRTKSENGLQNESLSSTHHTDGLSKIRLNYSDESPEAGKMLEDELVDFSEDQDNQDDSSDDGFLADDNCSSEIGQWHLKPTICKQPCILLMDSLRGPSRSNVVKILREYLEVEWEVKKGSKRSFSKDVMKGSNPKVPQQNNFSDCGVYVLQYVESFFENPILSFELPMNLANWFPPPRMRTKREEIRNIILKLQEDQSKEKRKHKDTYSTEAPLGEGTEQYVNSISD
C8 TRAIL sens = sensitizes caspase-8 expressing cells to TRAIL | hit rate 1% among 360,000 | NB7+C8 cells + TRAIL, ATPlite viability luminescence | inhibition (viability loss, TRAIL sensitization), % at 10 µM | AID 624354;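 active means compounds causing at least 50% loss of cell viability in the single-dose screen, relative to plate controls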
PPC-1+TRAIL kill = kills PPC-1 cancer cells in the presence of TRAIL; PPC-1 cells + TRAIL, ATPLite viability luminescence; cell killing (% activity), % at 4 µM or 5 µM; hit rate 0.41% among 220,000; AID 1443;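 active means cell killing above 50% in the first pass at 4 µM, then a duplicate retest at 5 µM averaging 50% or more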;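 further: plate controls were cells with TRAIL plus DMSO for no effect and medium-only wells lacking cells for full effect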
SENP8 confirm = confirmation of human SENP8 protease inhibitors; shares compounds with SENP7 inh; Recombinant SENP8, Z-RLRGG-aminoluciferin luminescence, 60 min; inhibition, % at 12.5 µM; hit rate 40% among 6,200;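 active means mean inhibition across replicates above about 50%, limit read from the data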
SENP6 conf = human SENP6 inhibition, confirmed. shares compounds with SENP7 inh. recombinant SENP6, Z-RLRGG-aminoluciferin luminescence. inhibition, % at 12.5 µM. hit rate 58% among 6,200. AID 488915
SENP7 confirm = human SENP7 inhibition, confirmed; hit rate 69% among 6,200; recombinant SENP7, Z-RLRGG-aminoluciferin luminescence, 40 min; inhibition, % at 12.5 µM; AID 488917; shares compounds with SENP7 inh
Casp3 SENP sel = caspase-3 inhibition (SENP selectivity assay); inhibition, % at 12.5 µM; shares compounds with SENP7 inh; hit rate 60% among 6,200; AID 488918; purified caspase-3, Z-DEVD-aminoluciferin luminescence, 60 min;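 active means mean inhibition above about 50%, limit read from the data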;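 further: plate controls were enzyme with DMSO for no effect and wells without caspase-3 for full effect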
Luc interf = counter-screen for SENP inhibitors: luminescence interference; shares compounds with SENP7 inh; Pre-incubated SENP8/Z-RLRGG-aminoluciferin, luciferase luminescence interference; inhibition, % at 12.5 µM; hit rate 39% among 6,200; AID 488919;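 active means mean inhibition above about 50% when retested at one dose, limit read from the data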;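 further: plate controls were DMSO wells with completed reaction for no effect and substrate without enzyme for full effect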
* marks the source's active call; other numbers are inactive results; . = no result shown. Sampled rows, rich in hits. Any-hit rate of the full collection: about 3%.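 How the source made its calls, unless noted: active means mean inhibition above about 50% in the one-dose retest (limit read from the data); inactive means the rest.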

SMILES	SENP7 inh	SENP8 block-1	SENP8 block-2	SENP6 inh	C8 TRAIL sens	PPC-1+TRAIL kill	SENP8 confirm	SENP6 conf	SENP7 confirm	Casp3 SENP sel	Luc interf
c1ccc(-c2ccc(-c3nc(-c4ccncc4)no3)cc2)cc1	23	-9	83*	91*	12	-11	42	37	27	72*	6
COc1ccc2[nH]cc(C(=O)CN3CC(C)CC(C)C3)c2c1 (stereo not given)	-3	10	2	-20	-15	.	.	.	.	.	.
COc1ccc(C2C(=O)c3ccccc3C2=O)cc1	12	-19	62*	57*	31	18	-8	67*	91*	84*	62*
N[C@@H](Cc1ccc(O)c(O)c1)C(=O)O	.	3	.	.	-9	.	.	.	.	.	.
N/C(=N/OC(=O)c1ccccc1F)c1nonc1N	98*	21	93*	98*	1	16	95*	95*	101*	97*	96*
Cn1c(COc2ccc(F)cc2)nc2ccccc21	61*	4	47	62*	9	.	60*	58*	83*	76*	64*
O=C(OCC(=O)N1CCC(c2ccccc2)=N1)c1ccc([N+](=O)[O-])s1	15	25	63*	56*	-2	.	37	74*	26	9	7
CCN(C(=O)CN1CCN(S(=O)(=O)c2cc(Cl)ccc2Cl)CC1)c1c(N)n(Cc2ccccc2)c(=O)[nH]c1=O	-11	0	-7	-10	-4	14	.	.	.	.	.
O=C(CSCc1ccco1)N1CCc2ccccc21	33	14	34	57*	6	.	47	45	79*	68*	58*
O=C(COc1ccccc1)Nc1cccc(-c2ccc(N3CCOCC3)nn2)c1	53*	-22	29	61*	70*	.	-26	28	76*	66*	-7
O=C(Nc1cccc(Cl)c1)c1ccc2ncsc2c1	62*	9	49	57*	-4	.	60*	60*	86*	51*	68*
COc1ccc2cc3cc(C(=O)N(C)C4CCCCC4)oc3nc2c1	61*	-400	52*	60*	33	.	6	4	32	38	-1
Cc1nc2cc(NC(=O)c3ccc([N+](=O)[O-])s3)ccc2s1	39	25	-7	2	31	.	.	.	.	.	.
CNC(=O)C[C@H]1C(=O)N(C2CCCCC2)C[C@@H]1c1ccc(Br)cc1	.	-2	.	.	-19	.	.	.	.	.	.
Cc1ccc(S(=O)(=O)Nc2cccc(-c3ccc(N4CCCCCC4)nn3)c2)cc1C	5	-10	-10	-6	11	.	.	.	.	.	.
Cc1cccc(N/C=C/C(=O)c2ccc(Cl)cc2)c1	89*	-146	66*	73*	33	.	18	20	22	46	7
COc1ccc(NC(=O)CN2CCOCC2)cc1S(=O)(=O)N1CCCCC1	4	26	3	-12	-9	.	.	.	.	.	.
Cc1ccccc1-c1nc2cc(N)ccc2o1	74*	-264	60*	72*	40	45	9	9	-3	0	1
O=C(Nc1ccc(F)cc1F)c1ccc2c(c1)OCCO2	89*	3	78*	89*	38	.	8	82*	98*	93*	56*
Cc1ccc(-c2cc(NC(=O)c3ccccc3)on2)cc1	87*	9	52*	50*	9	.	34	43	92*	63*	2
COc1ccc(-n2nc3ccccc3n2)cc1	-5	4	-22	-56	-1	-2	.	.	.	.	.
O=[N+]([O-])c1cccc(-c2nc(-c3cccs3)c(-c3cccs3)[nH]2)c1	-4	-218	2	-4	7	21	.	.	.	.	.
C/C(=N\OCc1ccc(C#N)cc1)c1ccc(S(=O)(=O)N(C)C)cc1	-8	16	1	-5	6	.	.	.	.	.	.
O=C(Nc1cccc2cccnc12)c1ccc2c(c1)OCCO2	32	-3	9	49	7	17	.	.	.	.	.
O=C(O)c1cccc(-c2noc(-c3cccc(Cl)c3)n2)c1	101*	10	98*	99*	62*	.	99*	100*	103*	98*	96*
SMILES	SENP7 inh	SENP8 block-1	SENP8 block-2	SENP6 inh	C8 TRAIL sens	PPC-1+TRAIL kill	SENP8 confirm	SENP6 conf	SENP7 confirm	Casp3 SENP sel	Luc interf
CCN(C(=O)COC(=O)c1cccnc1SC)C1CCS(=O)(=O)C1 (stereo not given)	-6	13	-4	1	-9	39	.	.	.	.	.
NC(=S)Nc1cccc(Cl)c1	0	8	-1	-9	16	6	.	.	.	.	.
O=C1c2ccccc2C(=O)C1(CO)c1ccc(OC(F)F)cc1	3	12	94*	94*	79*	.	4	98*	103*	96*	57*
O=S(=O)(NCC1CCCO1)c1ccc(Cl)nc1 (stereo not given)	4	18	-1	-59	-6	-6	.	.	.	.	.
NS(=O)(=O)c1ccc(NC2=CC(=O)C(=O)c3ccccc32)cc1	42	50*	88*	87*	64*	.	12	94*	84*	14	15
Fc1ccc(NC(=S)Nc2cccc3ccccc23)cc1F	21	-388	48	62*	2	.	11	6	16	11	9
CCCCOc1ccc(-c2nc(SCC(N)=O)n[nH]2)cc1	-2	15	1	11	16	7	.	.	.	.	.
O=C(/C=C/c1ccco1)NC(=S)Nc1cccc(-c2nc3ccccc3s2)c1	5	-38	41	63*	1	.	20	17	7	19	-2
COc1cc(/C=C/c2ccc3cccc(O)c3n2)ccc1O	51*	-282	60*	80*	15	.	71*	75*	92*	43	82*
O=C(Nc1ccc2ccccc2n1)Nc1ccccc1F	5	14	-2	-9	10	.	.	.	.	.	.
Cc1c(OCC(=O)C(C)(C)C)ccc2c3c(c(=O)oc12)CCCC3	-8	-132	12	-12	8	.	.	.	.	.	.

Assay outcomes deposited in PubChem by Sanford-Burnham Center for Chemical Genomics.
